# Compounds with a hit are over-represented: about 3.4% of the library has one in this group of screens.
# HIF-2a inh = blocks HIF-2a reporter activity; 786-0 RCC cells HIF-2a reporter, luciferase luminescence, overnight; inhibition, % at 18.8 µM; actives 0.72% (n = 360,000); AID 624352;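 active = inhibition of the luminescence signal of 40% or more relative to plate controls, in a single-dose primary screen at 18.75 µM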
# MITF TRPM1 inh = MITF TRPM1 promoter inhibition in SK-MEL-5 cells; SK-MEL-5 TRPM1 promoter luciferase, 24 h; inhibition, % at 12.5 µM; actives 0.83% (n = 330,000);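 active = mean inhibition across replicates of 60% or more, whatever share of single replicates reaches that level; inconclusive = some that reach 60%, reason not given; inactive = mean inhibition across replicates below 60%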
# EBV LMP1 NFkB = Epstein-Barr LMP1 NF-kappaB reporter inhibition. inhibition, % at 12.5 µM. actives 0.69% (n = 350,000). AID 504558. LMP1-induced NF-kappaB luciferase reporter cells, luminescence; in the data active = inhibition above about 41%; inconclusive = no clear call, values can overlap the other calls;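 also: 0% = neutral control wells and 100% = reference inhibitor control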
# TROY NFkB inh = blocks TROY-dependent signaling in reporter cells; Q293 LMP1-TROYcd NF-kB luciferase reporter, 4 h; inhibition, % at 10 µM; actives 0.98% (n = 360,000);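 active = compounds whose plate-normalised and pattern-corrected inhibition of the luciferase reporter signal at the single screening dose is 50% or more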
# Shn3 inh set2 = reduces Shn3 3'UTR luciferase signal in osteoblasts | AID 588674 | inhibition, % at 12.5 µM | actives 0.52% (n = 360,000) | Clone20 osteoblast Shn3 3'UTR firefly luciferase, 24 h;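 active = mean inhibition of at least 75% with every replicate also reaching 75%; inconclusive = mean inhibition at least 75% but some replicate below; inactive = mean inhibition below 75%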;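 also: 0% = median of neutral control wells and 100% = pilot-screen positive control compound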
# TWEAK Fn14 block = inhibitors of TWEAK-Fn14 interaction signaling. inhibition, % at 10 µM. TWEAK-stimulated Fn14 reporter cells, luciferase luminescence, 8 h. actives 2% (n = 360,000); in the data active = inhibition above about 50%
# * marks the source's active call; other numbers are inactive results; ? = inconclusive; . = no result shown.
SMILES,HIF-2a inh,MITF TRPM1 inh,EBV LMP1 NFkB,TROY NFkB inh,Shn3 inh set2,TWEAK Fn14 block
c1ccc2c(c1)oc1c(Nc3ccc4c(c3)OCCO4)ncnc12,-256,-34,-13,-39,-30,67*
CCCn1nc([N+](=O)[O-])c(C(C#N)c2nc3ccccc3o2)c(Cl)c1=O (stereo unspecified),-6,6,3,57*,20,-44
CCN1CCN(c2cc(C)c3cc(NC(=O)c4ccc(OC)c(OC)c4)ccc3n2)CC1,-22,-1,-45,5,-39,-64
CC(=O)Nc1ccc(/C=C/c2nc(-c3ccccc3O)n[nH]2)cc1,-170,-55,-8,4,-25,9
COc1cc(/C=N/NC(=O)c2cccc(S(=O)(=O)N3CCOCC3)c2)cc(OC)c1O,16,13,65*,1,-10,-6
COc1ccc(-c2coc3c(C(=O)NCc4ccc(OC)c(OC)c4)cccc23)c(C)c1,17,.,.,44,90*,63*
Oc1ccc2ccccc2c1N=Nc1ccccn1,-70,60,63*,-17,95*,-80
CC1CCc2nc3ccccc3c(C(=O)OCC(=O)NC3CCS(=O)(=O)C3)c2C1 (stereo unspecified),15,-6,-4,-5,13,2
O=C(O)c1ccc(Nc2nc3ccccc3nc2NS(=O)(=O)c2cccs2)cc1,-2,-12,3,-10,-29,-2
COc1ccc(NC(=O)c2c(Nc3ccccc3)sc(C(=O)c3ccc(F)cc3)c2N)cc1,-16,53,25,16,45,52*
Cc1cc(Cl)ccc1OCC(=O)OCC(=O)Nc1ccc(Cl)cn1,16,.,-28,-16,-17,-3
COc1cccc(/C=C2\SC(=S)N(CCCC(=O)Nc3cccc(C(=O)O)c3)C2=O)c1,26,.,8,-16,0,-19
C/C=C/c1cccc(-c2nc(C(=O)N3CCN(C)CC3)cc3c2[C@@H](CCO)N(C(=O)NC(C)C)C3)c1,11,.,.,-7,.,-2
O=[N+]([O-])c1cc(Cl)ccc1Sc1ccccn1,0,0,8,-2,.,-3
COc1ccccc1-c1cc(C(F)(F)F)c(C#N)c(=O)[nH]1,7,9,-15,21,-18,-14
C/C(=N\Nc1ccc(C(=O)c2c(C)cc3ccccn23)cc1[N+](=O)[O-])c1ccc(O)cc1,12,24,0,19,57,62*
O=C(COc1ccc(Cl)cc1Cl)Nc1ccccc1F,-153,-4,-38,-7,-14,55*
Cc1ccccc1NC(=O)c1cccc(NC(=O)c2ccco2)c1,-13,5,4,-1,1,-5
Cc1ccc(C)c(NC(=O)CSc2nc(N)c(NC(=O)c3cccs3)c(=O)[nH]2)c1,12,.,0,6,8,11
CCCc1c(C(=O)Nc2ccc(C(F)(F)F)cc2)cnn1-c1ccccc1,-25,16,62*,5,8,-23
CCN1CCN(Cc2ccc(NC(=O)c3ccc(C)c(NC(=O)c4nccnc4N)c3)cc2C(F)(F)F)CC1,9,5,57*,-7,36,-168
CCOc1cc(C(=O)Nc2cc3c(cc2N2CCOCC2)n(C)c(=O)n3C)cc(OCC)c1OCC,11,-4,-9,-9,24,-26
O=C(Cc1ccccc1)NC(Nc1cccc2ccccc12)C(Cl)(Cl)Cl (stereo unspecified),8,13,-2,56*,27,12
COc1ccccc1C(=O)COC(=O)CN1C(=O)C2CC=CCC2C1=O (stereo unspecified),15,15,1,-11,-6,-10
Cc1ccc(-c2nc3n(n2)Cc2ccccc2-3)cc1,15,48,15,58*,-22,94*
SMILES,HIF-2a inh,MITF TRPM1 inh,EBV LMP1 NFkB,TROY NFkB inh,Shn3 inh set2,TWEAK Fn14 block
O=C1C=C(NCCc2cc(Br)c(O)c(Br)c2)C(=O)c2ncccc21,9,109*,18,38,94*,94*
CCOC(=O)C(C)Sc1nc(-c2cccs2)ccc1C#N (stereo unspecified),-60,0,60*,4,-20,0
Cc1ccc(-c2nnc(SCc3ccc(C#N)cc3)n2Cc2ccco2)cc1,39,14,9,2,-27,4
Cc1c([N+](=O)[O-])cc(N2C(=O)C=CC2=O)cc1[N+](=O)[O-],21,50,6,7,21,7
CCOC(=O)C1=C(C)N(CCCC(=O)O)C(=O)NC1c1ccc2ccccc2c1 (stereo unspecified),11,-5,-10,1,86*,-4
CCCCCN1C=CC(=C2C(=O)c3ccccc3C2=O)C=C1,88*,99*,76*,78*,93*,77*
O=C(Nc1ccc(N2CCN(C(=O)c3cccs3)CC2)c(Cl)c1)c1ccco1,-45,-4,19,1,6,0
Cc1nn(-c2ccccc2)c(C)c1/C=N/NC(=O)c1cc(-c2ccc(Cl)s2)[nH]n1,-34,9,22,13,1,59*
O=C(COc1coc(CN2CCc3ccccc32)cc1=O)Nc1cccc(F)c1,6,4,3,3,-7,-2
O=C(COC(=O)c1ccc([N+](=O)[O-])o1)Nc1cccc(S(=O)(=O)N2CCCCC2)c1,13,0,2,-1,-10,22
CN(CC(=O)NCCCN1CCOCC1)S(=O)(=O)c1ccc(Br)cc1,13,3,0,.,-3,63*
COc1ccc(F)cc1-c1cc(C(=O)NCc2cc(C(F)(F)F)cc(C(F)(F)F)c2)[nH]n1,2,.,.,29,7,8
CCCc1ccc(C(C)NC(=S)NCc2ccc(F)cc2)cc1 (stereo unspecified),17,10,-5,56*,23,24
CCOc1ccc2nc(SCC(=O)Nc3ccc4c(c3)OCCO4)[nH]c2c1,-35,-10,7,1,10,-18
O=C(Nc1ccc(CN2CCOCC2)cc1)c1cc2ccccn2n1,20,.,?,69*,44,87*
O=C1c2ccccc2C2=Nc3ccccc3SC(c3cccc(F)c3)C12 (stereo unspecified),28,0,12,71*,18,48
CC1(C(=O)NS(=O)(=O)c2ccccc2)CCN1C(=O)Cc1cc(F)ccc1F (stereo unspecified),8,.,.,1,15,15
CCOC(=O)c1cc2c(=O)n3ccccc3nc2n(C(C)C)c1=NC(=O)c1c(-c2c(F)cccc2Cl)noc1C,20,-1,-41,-9,21,57*
CCN(CC)c1ccc(/C=N/NC(=O)c2ccco2)cc1,-122,-9,-4,16,-14,64*
O=C1/C(=C\c2cccnc2)Sc2ccccc21,-41,-4,-9,-8,9,-6
COc1cccc(/C=C/c2ccc3cccc(O)c3n2)c1,-206,-6,-4,50*,30,84*
COc1ccccc1NS(=O)(=O)c1cccc(NC(=O)Nc2ccc(Cl)cc2)c1,-24,-12,-5,59*,13,84*

# High-throughput results from PubChem BioAssay.
